Gli-Sufu block: antagonists of Gli-Sufu signaling; inhibition, % at 5 µM; 340,000 tested, 0.74% active; Sufu-KO-LIGHT fibroblasts, Gli luciferase reporter luminescence;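 active = inhibition above about 55%, limit read from the data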;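 also: 0% = DMSO-treated cells and 100% = wells with medium but no cells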
Mdm2-MdmX inh: disrupts the human Mdm2-MdmX interaction; O15151+Q00987; SaOS-2 split-luciferase Mdm2/MdmX complementation, luminescence; inhibition, % at 8 µM; 330,000 tested, 3% active;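 active = inhibition of at least 50% at 8 µM in the primary screen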
Target sequence (O15151 whole entry, looked up): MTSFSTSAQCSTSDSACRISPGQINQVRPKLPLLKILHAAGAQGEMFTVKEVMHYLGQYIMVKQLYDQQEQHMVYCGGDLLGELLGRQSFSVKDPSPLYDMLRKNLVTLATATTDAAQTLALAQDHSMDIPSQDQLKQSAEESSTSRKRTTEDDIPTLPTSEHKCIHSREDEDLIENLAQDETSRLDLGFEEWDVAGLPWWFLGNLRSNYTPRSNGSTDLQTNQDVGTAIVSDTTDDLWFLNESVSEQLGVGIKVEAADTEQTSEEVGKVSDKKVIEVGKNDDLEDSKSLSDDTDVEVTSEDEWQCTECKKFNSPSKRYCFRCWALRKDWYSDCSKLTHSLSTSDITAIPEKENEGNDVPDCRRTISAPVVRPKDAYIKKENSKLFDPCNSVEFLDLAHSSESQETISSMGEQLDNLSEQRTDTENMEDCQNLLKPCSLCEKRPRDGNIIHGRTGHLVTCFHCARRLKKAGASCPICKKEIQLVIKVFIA
Target sequence (Q00987 whole entry, looked up): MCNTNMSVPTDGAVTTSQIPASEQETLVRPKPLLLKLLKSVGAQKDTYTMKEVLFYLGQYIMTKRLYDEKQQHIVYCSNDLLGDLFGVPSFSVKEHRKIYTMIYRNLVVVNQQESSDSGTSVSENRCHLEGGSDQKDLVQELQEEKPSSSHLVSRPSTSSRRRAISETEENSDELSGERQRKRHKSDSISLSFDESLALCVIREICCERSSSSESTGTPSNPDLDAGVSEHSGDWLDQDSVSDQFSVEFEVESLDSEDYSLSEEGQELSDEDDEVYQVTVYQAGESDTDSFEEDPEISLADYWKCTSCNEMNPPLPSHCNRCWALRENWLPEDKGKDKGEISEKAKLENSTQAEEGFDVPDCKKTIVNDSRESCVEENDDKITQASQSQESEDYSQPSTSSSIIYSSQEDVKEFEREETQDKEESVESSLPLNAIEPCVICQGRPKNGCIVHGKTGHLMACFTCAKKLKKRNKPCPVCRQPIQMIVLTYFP
CSC inhib: cancer stem cell inhibition; cancer stem cell-like cells viability, luminescence; inhibition, % at 7.5 µM; 300,000 tested, 1.1% active; in the data active = inhibition above about 75%; inconclusive = no clear call, values can overlap the other calls; tested in HMLE shEcad cells
697 NFkB inh: lowers PMA/ionomycin-induced NF-kB signal in 697 B cells. 697 B-cell NF-kB luciferase reporter, 16 h. inhibition, % at 4 µM. 330,000 tested, 0.33% active. AID 435022; in the data active = inhibition above about 35%
Beta cell apopt: blocks beta cell apoptosis; protection from apoptosis, % (test concentration not listed); AID 435005; 300,000 tested, 0.8% active; INS-1E cytokine-induced death, ATP luminescence, 48 h; percent of positive-control rescue, neutral wells zero;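 active = Every replicate reaches about 75%, or at least half do and their mean reaches it too, limit read from the data; inconclusive = At least half of replicates reach the limit but their mean does not; inactive = Under half of replicates reach the limit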;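 also: 0% = cytokine-treated negative control wells and 100% = positive control rescue; higher means more ATP so stronger rescue from cytokine killing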
Jurkat NFkB inh: inhibitors of the PMA/ionomycin-induced NF-kB reporter in Jurkat cells | PMA/ionomycin-induced NF-kB luciferase reporter, luminescence | inhibition, % at 4 µM | 330,000 tested, 0.53% active | AID 435003; in the data active = inhibition above about 50%
Mdm2 MdmX conf: confirmation of human Mdm2/MdmX interaction inhibitors. inhibition, % at 8 µM. Mdm2-MdmX binding, luminescent assay. shares compounds with Mdm2-MdmX inh. 10,000 tested, 55% active; in the data active = inhibition above about 40%
FLuc counter: inhibits full-length luciferase, flagging false Mdm2/MdmX hits; shares compounds with Mdm2-MdmX inh; SaOS-2 full-length luciferase counterscreen, luminescence; inhibition, % at 8 µM; 6,200 tested, 77% active; AID 504607;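 active = mean inhibition at 8 µM reaching about 37%, which flags the compound as non-specific, limit read from the data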;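 also: p53-null SaOS-2 cells with luciferase driven by a doxycycline-inducible promoter; compound on cells about two nights before reading with doxycycline added after day one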
An asterisk follows results filed as active; ? = inconclusive; · = no result given; + = active, no number. Compounds with a hit are over-represented: about 4.5% of the library has one in this group of screens.

SMILES	Gli-Sufu block	Mdm2-MdmX inh	CSC inhib	697 NFkB inh	Beta cell apopt	Jurkat NFkB inh	Mdm2 MdmX conf	FLuc counter
CCCC1(C2CCCC2)NC(=O)NC1=O (stereo not drawn)	2	·	·	·	·	·	·	·
COc1ccc2c(CC(=O)Nc3ncc(C)s3)coc2c1	-107	66*	52	-40	40	-54	66*	+
O=C(CCCC(=O)N/N=C\c1ccccn1)N/N=C\c1ccccn1	3	13	-5	12	-6	13	·	·
Cc1cccc(Nc2nnc(-c3ccc(N4CCOCC4)c([N+](=O)[O-])c3)c3ccccc23)c1	27	60*	51	-4	34	12	37	84*
CCCN(C(=O)c1cn(-c2ccccc2)nc1-c1ccc(OC)cc1)C1CCS(=O)(=O)C1 (stereo not drawn)	-7	2	8	-13	0	1	·	·
Cc1cc(C(=O)CCl)c(C)n1CCc1ccc(Cl)cc1	9	93*	116*	5	28	14	69*	31
Cc1ccc(NC(=S)Nn2cnnc2)c(C)c1	·	5	-9	21	-1	5	·	·
COc1ccc(N(CC(=O)Nc2ccc(S(=O)(=O)N3CCCCC3)cc2)S(C)(=O)=O)cc1OC	2	22	0	-34	0	7	·	·
COc1ccc(/C(N)=N/OC(=O)CCC2CCCC2)cc1OC	-7	-7	6	-1	-3	-12	·	·
O=C(Cc1ccc(Cl)cc1)Nc1ccc2oc(-c3ccncc3)nc2c1	4	55*	24	-13	7	-9	21	·
O=C(CN1C(=O)/C(=C\c2ccccc2Cl)Oc2ccccc21)NCc1cccnc1	-8	76*	20	-11	11	-14	1	·
Cc1ccc(S(=O)(=O)N2CCCCC2)cc1NC(=O)Cn1ncc(Cl)c(Cl)c1=O	1	97*	90*	-37	-20	15	99*	55*
CCCOC(=O)C1=C(C)NC(=O)NC1c1cc2c(cc1Br)OCO2 (stereo not drawn)	8	7	-10	0	-4	-4	·	·
CC1(C)Cc2c(sc(NC(=O)c3ccc(S(=O)(=O)N4CCCC4)cc3)c2C#N)C(C)(C)N1	-3	21	-15	-8	·	-5	·	·
CC(O)CNc1nc2c(c(=O)n(C)c(=O)n2C)n1Cc1cccc(C(F)(F)F)c1 (stereo not drawn)	15	0	-17	-5	-6	-5	·	·
O=C(N/N=C/c1ccccc1)c1cccc2ccccc12	-9	-14	36	0	-7	11	·	·
COc1ccc2[nH]c(=O)c(CN(c3ccccc3OC)S(=O)(=O)c3ccccc3)cc2c1	·	60*	30	-2	6	25	38	89*
O=[N+]([O-])c1cccc(-c2nc(-c3cccs3)c(-c3cccs3)[nH]2)c1	3	8	·	22	44	10	·	·
O=Cc1cn(-c2ccccc2)nc1-c1ccncc1	0	31	18	10	-1	8	·	·
COc1ccc(/C=C(\C#N)C(=O)OCC(=O)NCc2ccco2)cc1	-10	4	·	-8	-1	-1	·	·
O=C(CCCCN1CCCCC1)c1ccccc1	0	7	-11	2	-4	2	·	·
COc1c(C(=O)Nc2ccccc2N2CCOCC2)cc2ccccc2c1Br	5	50*	18	8	5	3	14	·
Cc1ccc2nc(N=C(N)N)nc(C)c2c1	18	51*	8	-82	·	17	44*	102*
COc1ccc(N(C(=O)CCl)C(C(=O)NC2CCCCC2)c2cccnc2)cc1 (stereo not drawn)	-4	96*	59	-58	-14	15	100*	54*
CCCN(CCC)CCNC(=O)C1CCN(Cc2nc(-c3ccc(Cl)cc3)oc2C)CC1	15	88*	7	19	5	6	79*	30
SMILES	Gli-Sufu block	Mdm2-MdmX inh	CSC inhib	697 NFkB inh	Beta cell apopt	Jurkat NFkB inh	Mdm2 MdmX conf	FLuc counter
Cc1ccc(NC(=O)CSc2ccc(-c3ccccn3)nn2)cc1	-11	55*	0	22	0	0	41*	79*
Cc1ccc(-c2nnc3c(C(F)(F)F)nc4ccccc4n23)cc1	-9	54*	-6	-5	4	9	15	·
COc1ccc(C(CNC(=O)c2ccc(Br)o2)N2CCN(C)CC2)cc1 (stereo not drawn)	4	2	3	10	-5	14	·	·
CC(C)N1CCc2c(sc(NC(=O)Cc3ccccc3)c2C(N)=O)C1	3	22	-2	-12	-5	0	·	·
O=C(N/N=C/c1ccc(Cl)cc1)c1cc2c(s1)-c1ccccc1CC2	-7	65*	38	-11	18	41	60*	47*
O=C(Nc1cccc([N+](=O)[O-])c1)c1ccc2ccccc2c1O	-35	77*	-1	-131	-5	-37	12	·
O=C(O)c1ccccc1NC(=O)c1ccccc1Nc1ccccc1	6	45	45	-9	4	0	·	·
O=C1N(c2ccccc2C(F)(F)F)O[C@@]1(c1ccccc1)C1CCCCC1	11	87*	74	21	-9	18	50*	52*
N#CC1=C(N)N2C(=C(C#N)C1c1cccc(Br)c1)Nc1ccccc12 (stereo not drawn)	47	100*	58	17	100*	7	44*	40*
O=C(Nc1ccccc1O)c1ccc(NS(=O)(=O)c2cccc3cccnc23)cc1	33	77*	?	-246	-4	19	24	·
CC(C)=CCC/C(C)=C/CNC(=O)CC1C[C@H](C(=O)N(C(C)C)C(C)C)[C@@]2(C)c3[nH]c4ccccc4c3CCN2C1=O (stereo partly drawn)	0	53*	·	1	10	9	-10	·
CC(=O)N(C(C)=O)n1c(C)nc2sc3c(c2c1=O)CCCC3	-4	73*	-11	17	-9	17	80*	45*
Cc1ccc2c(c1)c1ccc3c(c1n2C)C(=O)C=CC3=O	-20	86*	·	-25	·	18	71*	57*
Cc1cc(C(=O)N2CCN(c3cc(Cl)ccc3C)CC2)on1	7	3	0	6	-7	7	·	·
COc1ccc2[nH]c3c(c2c1)CCN1C(=O)C(CC(=O)NC/C=C(\C)CCC=C(C)C)C[C@H](C(=O)N(C(C)C)C(C)C)[C@@]31C (stereo partly drawn)	3	84*	·	5	·	·	8	·
CC(C)[C@H](NS(=O)(=O)c1cccc(Cl)c1)C(=O)OCC(=O)NC(=O)CN1CCCC1=O	-1	-6	-19	13	1	-14	·	·
